Test results as given in PubChem BioAssay (NCI).
About 79,000 compounds went through this panel and 15% of them were active in at least one assay; those are over-represented in the sample as a whole. Calls of active or inactive are those of the source. Cut-off read from the data, not from the text of the source: active = growth inhibition above about 70%; inactive = the rest.

Legend:
[1] = NCI Yeast Anticancer Drug Screen. Data for the rad52 strain (AID 147);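 note: 0% = growth of vehicle-treated control cultures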; conditions: S. cerevisiae rad52 mutant growth inhibition, hits give high values
How it was run: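 Inhibition of yeast growth, referenced to vehicle controls, was the measured output for a strain with defective DNA damage repair.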

[2] = NCI Yeast Anticancer Drug Screen. Data for the wt1 strain (AID 149);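 note: 0% = growth of vehicle-treated wt1 cultures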; conditions: S. cerevisiae wt1 strain (SPY 50644) growth inhibition, hits give high values
How it was run: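 wt1 strain grown with compound or vehicle; inhibition taken from the growth difference.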

[3] = NCI Yeast Anticancer Drug Screen. Data for the rad50EPP+ strain (AID 151);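 note: 0% = growth of vehicle-treated control cultures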; conditions: S. cerevisiae rad50 mutant strain, hits give high values
How it was run: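 Genetically defined yeast (rad50EPP+, DNA damage repair alteration) is grown with compound, and inhibition of growth is expressed relative to vehicle-treated controls.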

[4] = NCI Yeast Anticancer Drug Screen. Data for the mgt1 strain (AID 153); conditions: S. cerevisiae mgt1 mutant growth inhibition, hits give high values
How it was run: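 In the mgt1 strain, test compounds were added and growth inhibition was determined relative to vehicle-treated controls.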

[5] = NCI Yeast Anticancer Drug Screen. Data for the rad50 strain (AID 155);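 note: 0% = growth of vehicle-only cultures of the same strain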; conditions: S. cerevisiae rad50 strain growth inhibition, hits give high values
How it was run: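 DNA repair mutant yeast, compound exposure, growth read-out; inhibition is taken relative to vehicle.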

[6] = NCI Yeast Anticancer Drug Screen. Data for the mec2-1 strain (AID 157); conditions: S. cerevisiae mec2-1 strain, hits give high values
How it was run: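 Each compound was tested on mec2-1 yeast, a strain altered in DNA damage repair or cell cycle control. Growth inhibition is reported relative to vehicle.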

[7] = NCI Yeast Anticancer Drug Screen. Data for the rad14 strain (AID 159);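 note: 0% = growth of vehicle-treated control cultures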; conditions: S. cerevisiae rad14 strain growth inhibition, hits give high values
How it was run: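 DNA repair-defective yeast, compound-exposed; % growth inhibition derived by comparison with vehicle-treated controls.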

[8] = NCI Yeast Anticancer Drug Screen. Data for the sgs1 mgt1 strain (AID 161);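 note: 0% = growth of cultures given vehicle only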; conditions: S. cerevisiae sgs1 mgt1 strain, hits give high values
How it was run: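 Test agents were incubated with a DNA-repair-mutant yeast strain. Growth was then read and compared against vehicle-treated controls.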

[9] = NCI Yeast Anticancer Drug Screen. Data for the CLN2oe strain (AID 163);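 note: 0% = growth of vehicle-only control cultures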; conditions: S. cerevisiae CLN2oe strain, hits give high values
How it was run: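 First, the altered yeast strain was treated with each compound; second, its growth was measured; finally, inhibition was derived by comparison with vehicle controls.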

[10] = NCI Yeast Anticancer Drug Screen. Data for the cln2 rad14 strain (AID 165);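 note: 0% = growth equal to vehicle treated cultures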; conditions: S. cerevisiae cln2 rad14 strain, hits give high values
How it was run: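 Test compounds were added to cln2 rad14 yeast cultures; inhibition of growth was then determined by comparison with vehicle treatment.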

[11] = NCI Yeast Anticancer Drug Screen. Data for the bub3 strain (AID 167); conditions: S. cerevisiae bub3 mutant strain, hits give high values
How it was run: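 In this screen, a yeast mutant lacking normal mitotic checkpoint function is challenged with compound. Relative growth versus vehicle gives the inhibition value.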

[12] = NCI Yeast Anticancer Drug Screen. Data for the mlh1 strain (AID 171);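 note: 0% = growth of vehicle-treated control cultures of the same strain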; conditions: S. cerevisiae mlh1 strain growth inhibition, hits give high values
How it was run: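 Inhibition values reflect reduced yeast growth in the presence of compound, referenced to vehicle controls, using a strain chosen for its alteration in DNA repair or cell cycle control.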

[13] = NCI Yeast Anticancer Drug Screen. Data for the sgs1 strain (AID 173);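 note: 0% = growth of vehicle-only control cultures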; conditions: S. cerevisiae sgs1 mutant, hits give high values
How it was run: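 Vehicle-treated cultures served as reference for growth inhibition of a yeast strain altered in DNA damage repair or cell cycle control after compound exposure.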

[14] = NCI Yeast Anticancer Drug Screen. Data for the mlh1 rad18 strain (AID 175); conditions: S. cerevisiae mlh1 rad18 strain growth inhibition, hits give high values
How it was run: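 Inhibition values reflect reduced growth of mutant yeast versus vehicle-treated controls following compound exposure; the mutations affect DNA damage repair.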

[15] = NCI Yeast Anticancer Drug Screen. Data for the rad18 strain (AID 177); conditions: S. cerevisiae rad18 mutant growth inhibition, hits give high values
How it was run: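 Steps: expose repair-mutant yeast to compound; measure growth; express as inhibition relative to vehicle control.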

[16] = at 5.0 µM (retest, dose inferred, filed as 0.5)
[17] = at 50.0 µM (retest, dose inferred, filed as 5.0)

Measured: growth inhibition

CN(C)c1ccc(N=Nc2ccncc2)cc1
active: [1]; at 100.0 µM 71% | [3]; at 33.0 µM 87% | [3]; at 100.0 µM 82% | [5]; at 50.0 µM 82.3% | [5]; at 100.0 µM 77% | [8]; at 50.0 µM 70.6% | [11]; at 33.0 µM 78% | [11]; [17] 73% | [11]; at 50.0 µM 86.5% | [11]; at 100.0 µM 86%
inactive: [1]; at 1.2 µM 1% | [1]; at 3.7 µM 1% | [1]; at 11.0 µM 15% | [1]; at 33.0 µM 33% | [2]; at 1.2 µM -7% | [2]; at 3.7 µM -3% | [2]; at 11.0 µM -1% | [2]; at 33.0 µM -1% | [2]; at 100.0 µM 40% | [3]; at 1.2 µM 3% | [3]; at 3.7 µM 12% | [3]; at 11.0 µM 64% | [4]; at 1.2 µM -2% | [4]; at 3.7 µM 12% | [4]; at 11.0 µM 31% | [4]; at 33.0 µM 35% | [4]; at 100.0 µM 49% | [5]; at 1.2 µM 8% | [5]; at 3.7 µM 11% | [5]; [16] -86% | [5]; at 11.0 µM 31% | [5]; at 33.0 µM 55% | [5]; [17] 27% | [6]; at 1.2 µM -2% | [6]; at 3.7 µM 7% | [6]; [16] -41% | [6]; at 11.0 µM 19% | [6]; at 33.0 µM 18% | [6]; [17] -3% | [6]; at 50.0 µM 53.1% | [6]; at 100.0 µM 67% | [7]; at 1.2 µM 9% | [7]; at 3.7 µM 31% | [7]; at 11.0 µM 51% | [7]; at 33.0 µM 47% | [7]; at 100.0 µM 52% | [8]; [16] -19% | [8]; [17] 32% | [9]; at 1.2 µM 13% | [9]; at 3.7 µM 22% | [9]; at 11.0 µM 37% | [9]; at 33.0 µM 38% | [9]; at 100.0 µM 36% | [10]; [16] -36% | [10]; [17] 2% | [10]; at 50.0 µM 37.1% | [11]; at 1.2 µM 4% | [11]; at 3.7 µM 22% | [11]; [16] -13% | [11]; at 11.0 µM 60% | [12]; at 1.2 µM 7% | [12]; at 3.7 µM 11% | [12]; at 11.0 µM 29% | [12]; at 33.0 µM 42% | [12]; at 100.0 µM 47% | [13]; at 1.2 µM 15% | [13]; at 3.7 µM 41% | [13]; at 11.0 µM 63% | [13]; at 33.0 µM 67% | [13]; at 100.0 µM 68% | [14]; [16] -82% | [14]; [17] 4% | [14]; at 50.0 µM 67.7% | [15]; at 1.2 µM 6% | [15]; at 3.7 µM 24% | [15]; at 11.0 µM 35% | [15]; at 33.0 µM 19% | [15]; at 100.0 µM 31%
